Measurements reported in PubChem BioAssay (Tox21).
Inconclusive results are not listed. A number with no mark means an inactive call. Activity calls are given as the source filed them. Unless noted, calls come from the whole dose curve.

Assay: qHTS assay to identify small molecule agonists of the endoplasmic reticulum stress response signaling pathway (AID 1159516; active = well fitted activation curve with a large enough effect in the signal ratio in the repeat runs, not every such curve was filed as active; the % refers to the signal ratio)
Details: ESRE-bla HeLa, ER stress beta-lactamase reporter, 5 h; series mostly up to 61 µM
In short: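 Beta-lactamase expression from the ER stress response element in HeLa reporter cells is quantified with the LiveBLAzer B/G FRET substrate, read at 405 nm excitation after 2 hr at room temperature, following 5 hr compound treatment at 37 C.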
% is set by controls: 0 for no effect and ±100 for the full control effect.

Compound	outcome
CC1=NN(c2cccc(S(=O)(=O)O)c2)C(=O)C1	inactive
CC(=O)Nc1ccc(OCC(O)CNC(C)C)cc1 (stereo not drawn)	inactive
NS(=O)(=O)Cc1noc2ccccc12	inactive
C[C@H]1C[C@H]2[C@@H]3CCC4=CC(=O)C=C[C@]4(C)[C@H]3C(=O)C[C@]2(C)[C@@]1(O)C(=O)CO	inactive
CN(C)C(=O)Oc1cccc([N+](C)(C)C)c1	inactive
CCCCOCCOC(=O)COc1cc(Cl)c(Cl)cc1Cl	inactive
CC1(C)[C@@H]2CC[C@@]1(C)[C@H](O)C2	inactive
CC(CO)(CO)[N+](=O)[O-]	inactive
O=C(CO)[C@@H](O)[C@H](O)[C@@H](O)CO	inactive
CC1CCC(CO)CC1 (stereo not drawn)	inactive
CCCCS(=O)(=O)N[C@@H](Cc1ccc(OCCCCC2CCNCC2)cc1)C(=O)O	inactive
C[C@@H]1C[C@H]2[C@@H]3C[C@H](F)C4=CC(=O)C(Cl)=C[C@]4(C)[C@@]3(F)[C@@H](O)C[C@]2(C)[C@@]1(O)C(=O)CO	inactive
CC(C)NNC(=O)c1ccncc1	inactive
CCCC[N+](C)(CCCC)CCCC	inactive
CCOC(=O)c1ccccc1	inactive
CCC(C)(CN(C)C)OC(=O)c1ccccc1 (stereo not drawn)	inactive
C1CCC2(CCCCO2)OC1	inactive
CO/N=C(\C(=O)N[C@@H]1C(=O)N2C(C(=O)O)=C(CSc3nc(=O)c(O)nn3C)CS[C@H]12)c1csc(N)n1	inactive
C[N+]1(CC2COC(c3ccccc3)(c3ccccc3)O2)CCCCC1 (stereo not drawn)	inactive
CC/C=C\CCOC(C)OCC (stereo not drawn)	inactive
O=C(O)c1cn(C2CC2)c2cc(N3CCNCC3)c(F)cc2c1=O	inactive
CCCCCCCCCCCCSC	inactive
CC(C)c1ccc2ncccc2c1	inactive
CC(=O)N1C[C@H](O)C[C@H]1C(=O)O	inactive
C[N+]12CCC(CC1)C(OC(=O)C(O)(c1ccccc1)c1ccccc1)C2 (stereo not drawn)	inactive
CCCCCCCCCCCCCCC(=O)O	inactive
O=C1NC(=O)C2CC=CCC12 (stereo not drawn)	inactive
N[C@H](C(=O)O)[C@@H](O)c1ccc(O)c(O)c1	inactive
COc1ccnc(CS(=O)c2nc3cc(OC(F)F)ccc3[nH]2)c1OC (stereo not drawn)	inactive

Assay: qHTS assay to identify small molecule agonists of the endoplasmic reticulum stress response signaling pathway - cell viability counter screen (AID 1159517); note: nearly all actives have a fitted effect of over 50% in size
Details: ESRE-bla HeLa viability, CellTiter-Glo luminescence, 5 h; series mostly up to 61 µM
In short: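 Cytotoxicity of test compounds toward ESRE-bla HeLa cells was assessed after 5 hr exposure. The luminescent CellTiter-Glo signal was measured 30 min after reagent addition.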

Compound	outcome	activity change, negative = cytotoxicity
C[N+]1(C)[C@@H]2CC(OC(=O)[C@H](CO)c3ccccc3)C[C@H]1[C@@H]1O[C@@H]12 (stereo partly drawn)	inactive	–
CC1=NN(c2cccc(S(=O)(=O)O)c2)C(=O)C1	inactive	–
CC(=O)Nc1ccc(OCC(O)CNC(C)C)cc1 (stereo not drawn)	inactive	–
NS(=O)(=O)Cc1noc2ccccc12	inactive	–
CCCO[Si](OCCC)(OCCC)OCCC	inactive	–
C[C@H]1C[C@H]2[C@@H]3CCC4=CC(=O)C=C[C@]4(C)[C@H]3C(=O)C[C@]2(C)[C@@]1(O)C(=O)CO	inactive	–
CCCc1nn(C)c2c(=O)[nH]c(-c3cc(S(=O)(=O)N4CCN(C)CC4)ccc3OCC)nc12	inactive	–
CN(C)C(=O)Oc1cccc([N+](C)(C)C)c1	inactive	–
CC[C@H]1OC(=O)[C@H](C)[C@@H](O[C@H]2C[C@@](C)(OC)[C@@H](O)[C@H](C)O2)[C@H](C)[C@@H](O[C@@H]2O[C@H](C)C[C@H](N(C)C)[C@H]2O)[C@](C)(OC)C[C@@H](C)C(=O)[C@H](C)[C@@H](O)[C@]1(C)O	inactive	–
OCCCCCO	inactive	–
CCCCOCCOC(=O)COc1cc(Cl)c(Cl)cc1Cl	inactive	–
CC1(C)[C@@H]2CC[C@@]1(C)[C@H](O)C2	inactive	–
CC(CO)(CO)[N+](=O)[O-]	inactive	–
O=C(CO)[C@@H](O)[C@H](O)[C@@H](O)CO	inactive	–
CC1CCC(CO)CC1 (stereo not drawn)	inactive	–
CC(C#N)(CCC(=O)O)N=NC(C)(C#N)CCC(=O)O (stereo not drawn)	inactive	–
CCCCS(=O)(=O)N[C@@H](Cc1ccc(OCCCCC2CCNCC2)cc1)C(=O)O	inactive	–
CCN1CCOCC1	inactive	–
C[C@@H]1C[C@H]2[C@@H]3C[C@H](F)C4=CC(=O)C(Cl)=C[C@]4(C)[C@@]3(F)[C@@H](O)C[C@]2(C)[C@@]1(O)C(=O)CO	inactive	–
CC(C)NNC(=O)c1ccncc1	inactive	–

Compound	outcome	activity change, negative = cytotoxicity
NC(=O)Cc1cccc2ccccc12	inactive	–
CCCC[N+](C)(CCCC)CCCC	inactive	–
CCOC(=O)c1ccccc1	inactive	–
CCC(C)(CN(C)C)OC(=O)c1ccccc1 (stereo not drawn)	inactive	–
C=CN1CCCCCC1=O	inactive	–
C1CCC2(CCCCO2)OC1	inactive	–
CO/N=C(\C(=O)N[C@@H]1C(=O)N2C(C(=O)O)=C(CSc3nc(=O)c(O)nn3C)CS[C@H]12)c1csc(N)n1	inactive	–
C[N+]1(CC2COC(c3ccccc3)(c3ccccc3)O2)CCCCC1 (stereo not drawn)	inactive	–
CC/C=C\CCOC(C)OCC (stereo not drawn)	inactive	–
O=C(O)c1cn(C2CC2)c2cc(N3CCNCC3)c(F)cc2c1=O	inactive	–
CCCCCCCCCCCCSC	inactive	–
CC(C)c1ccc2ncccc2c1	inactive	–
CC(=O)N1C[C@H](O)C[C@H]1C(=O)O	inactive	–
C[N+]12CCC(CC1)C(OC(=O)C(O)(c1ccccc1)c1ccccc1)C2 (stereo not drawn)	inactive	–
CCN[C@@H]1C[C@H](N)[C@@H](OC2OC(CN)=CCC2N)[C@H](O)[C@H]1O[C@H]1OC[C@](C)(O)[C@H](NC)[C@H]1O (stereo partly drawn)	–	-1.46% [at 0.628 µM]
CCCCCCCCCCCCCCC(=O)O	inactive	–
O=C1NC(=O)C2CC=CCC12 (stereo not drawn)	inactive	–
N[C@H](C(=O)O)[C@@H](O)c1ccc(O)c(O)c1	inactive	–
COc1ccnc(CS(=O)c2nc3cc(OC(F)F)ccc3[nH]2)c1OC (stereo not drawn)	inactive	–
